PubChem BioAssay

Assay: growth suppression of yeast trafficking mutant, preliminary HTS, modulators of trafficking downstream of Golgi apparatus project, 1536-format plate, OD 615 nm (AID 637)
Conditions: yeast transport mutant growth, absorbance 615 nm, 18 h; hits give high values; in the data active means inhibition above about 30%; inactive means the rest

inhibition, inactive:
O=C(CNC(=O)c1cccs1)NCCN1CCN(c2ccccc2F)CC1 2.54%
Cc1ccc(Cn2ccc(NC(=O)c3noc4c3CCCC4)n2)cc1 2.86%
COc1cc(NC(=O)c2cc(-n3cnnc3)ccc2Cl)cc(OC)c1 -1.11%
COC(=O)c1ccccc1NC(=O)c1ccc(-c2ccccc2F)o1 -2.74%
O=C(CN1C(=O)CCS(=O)(=O)c2ccccc21)NCc1ccc(F)cc1 -3.81%
Cc1c(O)c(CN2CCCC(C)C2)cc2c3c(c(=O)oc12)CCC3 (stereo unspecified) -2.38%
CC1(C)NC(=O)N(CC(O)CN2CCCCC2)C1=O (stereo unspecified) -4.92%
CCCOc1ccc(N2C(=O)CC(NCCCN3CCC(C(N)=O)CC3)C2=O)cc1 (stereo unspecified) 1.27%
Cc1ccc(Nc2nnns2)cc1C -3.02%
COc1ccc(S(=O)(=O)N2CCC(C(=O)NCc3ccco3)CC2)cc1 -3.97%
C=C(CC)C(=O)c1ccc(OCC(=O)O)c(Cl)c1Cl -0.5%
Cc1cccc(OCC(=O)Nc2ccccc2N2CCN(C(=O)C(C)C)CC2)c1C 4.13%
O=C(NC1CC1)c1cccc(Nc2ccc(-c3ccc4c(c3)OCCO4)nn2)c1 -5.82%
Cc1ccccc1C(=O)N1CCC(C(=O)Nc2ccc(S(=O)(=O)N3CCCC3)cc2)CC1 -3.49%
CC(=O)c1cc(-c2ccccc2)n(CC(=O)N2CCN(C3CCCC3)CC2)c1C 0.95%
CCOc1ccccc1N1C(=O)CC(Sc2ncccc2C(=O)O)C1=O (stereo unspecified) 1.59%
